Source: article PMC4336329 (PLoS ONE, 2015)
Hit rate of the full screen: of about 310,000 compounds, about 14,000 (4.5%) showed an effect of 50% or more. Effects have a minus sign here. Only a selection was taken, and strong results are over-represented in it overall.

Target: human ether-à-go-go-related gene (hERG) potassium channel (human, UniProt Q12809)
Test: primary screen, population patch clamp on CHO cells stably expressing hERG; higher = less effect of the substance
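Also: peak tail current of the secondary pulse compared with the same well before compound.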

Chain of human ether-à-go-go-related gene (hERG) potassium channel (Q12809 whole entry, looked up): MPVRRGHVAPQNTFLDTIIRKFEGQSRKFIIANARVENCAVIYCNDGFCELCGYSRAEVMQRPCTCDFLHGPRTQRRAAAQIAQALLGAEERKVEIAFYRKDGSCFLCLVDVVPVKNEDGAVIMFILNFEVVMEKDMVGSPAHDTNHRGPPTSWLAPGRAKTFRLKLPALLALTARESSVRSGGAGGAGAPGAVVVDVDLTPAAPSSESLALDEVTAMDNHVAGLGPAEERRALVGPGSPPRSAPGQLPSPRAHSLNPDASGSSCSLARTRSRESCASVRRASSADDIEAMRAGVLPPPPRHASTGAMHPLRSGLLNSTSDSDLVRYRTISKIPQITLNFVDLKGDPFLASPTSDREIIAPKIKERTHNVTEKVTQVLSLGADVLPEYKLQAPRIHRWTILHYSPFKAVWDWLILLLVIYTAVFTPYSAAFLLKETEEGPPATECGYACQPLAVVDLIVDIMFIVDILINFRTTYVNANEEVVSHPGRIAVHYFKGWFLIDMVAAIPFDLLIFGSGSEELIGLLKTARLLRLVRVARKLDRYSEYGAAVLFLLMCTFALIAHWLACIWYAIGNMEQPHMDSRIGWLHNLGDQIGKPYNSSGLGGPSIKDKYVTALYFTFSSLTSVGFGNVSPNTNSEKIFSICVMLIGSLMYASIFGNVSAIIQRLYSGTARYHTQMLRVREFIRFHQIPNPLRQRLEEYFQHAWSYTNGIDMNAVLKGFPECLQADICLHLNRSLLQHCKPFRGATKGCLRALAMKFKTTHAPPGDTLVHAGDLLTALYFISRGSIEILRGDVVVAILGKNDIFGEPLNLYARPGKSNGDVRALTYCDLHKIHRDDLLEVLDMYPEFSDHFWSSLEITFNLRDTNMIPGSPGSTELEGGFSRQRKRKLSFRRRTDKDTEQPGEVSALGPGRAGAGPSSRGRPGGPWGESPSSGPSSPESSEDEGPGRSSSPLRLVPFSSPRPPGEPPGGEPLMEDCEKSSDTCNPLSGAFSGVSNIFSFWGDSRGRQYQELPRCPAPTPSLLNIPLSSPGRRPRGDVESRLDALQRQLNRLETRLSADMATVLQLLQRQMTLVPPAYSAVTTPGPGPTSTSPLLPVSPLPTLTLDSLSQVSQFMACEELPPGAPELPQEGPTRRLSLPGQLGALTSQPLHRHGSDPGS

| Structure (SMILES) | hERG current change (%, negative = inhibition) at 10uM |
| --- | --- |
| CCOC(=O)C(CC)Sc1nnc2cc(C)c3ccccc3n12 (stereo not drawn) | -38% |
| O=c1oc(-c2ccc(Br)cc2)nc2ccccc12 | 17.8% |
| COc1ccc(-c2nnc(C3CCN(S(=O)(=O)c4ccccc4)CC3)o2)cc1 | -47.4% |
| COc1cccc(CN2CCCC(N3CCc4ccccc4C3)C2)c1O (stereo not drawn) | -17.7% |
| Cn1nc(C(F)(F)F)c(-c2cccc(C(F)(F)F)c2)c1NC(=O)c1ccco1 | -66.6% |
| Cc1cc(C)nc(/N=C(\N)Nc2ccc([N+](=O)[O-])cc2)n1 | -25% |
| COc1ccccc1N1CCN(C(=O)c2c(-c3ccccc3Cl)noc2C)CC1 | -51.2% |
| CCOC(=O)NC(Nc1sc2c(c1C(=O)OC)CCN(C)C2)(C(F)(F)F)C(F)(F)F | -13.2% |
| Cl.OC(CNC1CCCC1)COc1c(F)cc(Br)cc1F (stereo not drawn) | -27.3% |
| COc1ccc(OCC(=O)Nc2ccccc2Cl)cc1 | 13.7% |
| COc1ccc(S(=O)(=O)n2cccc2)c(OC)c1 | 5.65% |
| COc1cccc2cc(C(=O)n3ccc(C)n3)c(=O)oc12 | 8.24% |
| Cc1ccccc1OCCNc1cc(N2CCCCC2)ccc1[N+](=O)[O-] | -17.2% |
| CCOc1ccc(S(=O)(=O)NCCC(=O)NCC(c2ccco2)N2CCCCC2)cc1 (stereo not drawn) | -17.7% |
| O=C(Nc1nccs1)c1ccc(-c2ccc(Cl)cc2Cl)o1 | 25.5% |
| CC(C)(O)C#Cc1ccc(C(=O)N2CCN(c3ccc(F)cc3)CC2)cc1 | -11.4% |
| O=C(CN1C(=O)c2ccccc2C1=O)N1CCN(C2c3ccccc3-c3ccccc32)CC1 | -23.1% |
| O=C(c1cc(COc2c(F)cccc2F)on1)N1CCN(C2CCCCC2)C(=O)C1 | -17.5% |
| O=C(CN(Cc1ccccc1F)C(=O)c1csnn1)NCc1ccc2c(c1)OCO2 | -22% |
| Cc1ccc(OCCN2CCN(CC(O)Cn3c4ccccc4c4ccccc43)CC2)cc1.O=C(O)C(=O)O (stereo not drawn) | -25.1% |
| CCCOc1ccc(OC(=O)Cc2ccc(OC)c(S(=O)(=O)N3CCOCC3)c2)cc1 | -21.7% |

| Structure (SMILES) | hERG current change (%, negative = inhibition) at 10uM |
| --- | --- |
| CC(=O)/C(C[N+]1(C)CCCCC1)=N\O.[I-] | 16.4% |
| O=[N+]([O-])c1ccc(C[n+]2c(-c3ccccc3)cc(-c3ccccc3)cc2-c2ccccc2)cc1.[O-][Cl+3]([O-])([O-])[O-] | -25.8% |
| CC(/C=C/c1ccco1)=N\NC(=O)c1cc(C)[nH]n1 | 5.55% |
| COc1ccccc1C(=O)N/C(=C/c1ccc(Br)cc1)C(=O)N1CCCC1 | -48.9% |
| CCOC(=O)N1CCC(NC(=O)COc2cc(=O)n(C)c3ccccc23)CC1 | 6.6% |
| O=C(CCc1cccc(Cl)c1)NC1CCCN(Cc2ccccc2F)C1 (stereo not drawn) | -28.3% |
| O=C(NCc1ccccc1)c1cc(-c2ccncc2)nc2ccccc12 | -34% |
| O=[N+]([O-])c1ccc(/C=N\N2CCN(c3ccc(Cl)cc3)CC2)cc1 | 16.8% |
| COc1ccc(C2(C(=O)NCCCN3CCOCC3)CCOCC2)cc1.Cl | 10.6% |
| O=C1CN(C(=O)CSc2nc3ccccc3c(=O)n2CC2CCCO2)c2ccccc2N1 (stereo not drawn) | -31.3% |
| Cn1c(N2CCN(C(c3ccccc3)c3ccccc3)CC2)nc2ccccc21 | -51.7% |
| O=C(CN(Cc1ccccc1Cl)C(=O)c1csnn1)NCc1ccccc1 | -24% |
| COc1cccc(OCC(O)CN2CCC(C)CC2)c1.Cl (stereo not drawn) | -12.3% |
| Cc1cc(C)n(-c2nnc(C)n2NC(=O)c2cccc(Cl)c2)n1 | 11.1% |
| Cc1ccn2cc(CCNC(=O)c3ccc(Br)o3)nc2c1 | -57.5% |
| Cc1c(NC(=O)/C=C/c2cn(-c3ccccc3)nc2-c2ccc(F)cc2)c(=O)n(-c2ccccc2)n1C | 7.47% |
| O=C(Nc1nc(-c2ccc(F)cc2)cs1)C1CCN(C(=O)c2ccc(F)cc2)CC1 | -54.7% |
| CCOCCCn1c(=N)c(C(=O)NCCN2CCOCC2)cc2c(=O)n3cccc(C)c3nc21 | -53.6% |
| O=C(Nc1ccc(C(=O)NCCCN2CCN(c3ccc(F)cc3)CC2)cc1)C1=CSCCO1 | -54% |
| COc1ccccc1N1CCN(C(=O)c2cc(C(=O)N3CCN(c4ccccc4OC)CC3)cc([N+](=O)[O-])c2)CC1 | -0.436% |
| CC(C)C(=O)NS(=O)(=O)c1ccc(N)cc1 | 8.54% |
